From PubChem BioAssay (EPA / NIEHS)
Values joined by “and” are separate entries in the source; they are usually repeats but may differ in a detail not shown here. Equal values may be shown once. Records with an inconclusive call do not appear. Some structures have more than one record in an assay (separate samples or runs), and their calls can disagree. Active and inactive are the calls of the source. Rule for the calls, unless noted: active = hit-call score of the fitted dose curve at least 0.9, where 1 is the maximum; inactive = score below 0.9.

Experiments:
[1] = molecular target: Myc proto-oncogene protein (Homo sapiens) (UniProt P01106); assay: ATG_Myc_CIS: Attagene CIS-FACTORIAL HepG2 Assay for human Myelocytomatosis (Myc) Proto-Oncogene Transcription Factor (AID 2282990); conditions: HepG2, Attagene cis-reporter transcription factor activity; actives raise or lower the signal
Method in brief: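 HepG2, transient MRTU transfection (cis promoters, endogenous TFs); 24 h dosing; TriZol RNA → oligo(dT) RT → PCR → 6-FAM primer extension → HpaI cut → CE. Bidirectional fit vs DMSO.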

[2] = ATG_NF_kB_CIS: Attagene CIS-FACTORIAL HepG2 Assay for human Nuclear Factor Kappa B (NF-kB) (AID 2282991); conditions: HepG2 Attagene cis-factorial NF-kB reporter mRNA; actives raise or lower the signal
Method in brief: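 HepG2, transient multi-reporter transfection, cis promoter elements (endogenous TFs). 24 h exposure. Total RNA → RT → PCR → 6-FAM label → HpaI → CE. Gain/loss vs DMSO.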

[3] = ATG_Oct_MLP_CIS: Attagene CIS-FACTORIAL HepG2 Assay for human Octamer-Binding Transcription Factor (Oct) (AID 2282993); conditions: HepG2 Attagene cis-factorial Oct reporter, mRNA; actives raise or lower the signal
Method in brief: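 Using HepG2 cells bearing transfected cis-reporter constructs, mRNA induction was read after 24 h by fluorescent RT-PCR and capillary electrophoresis, with DMSO defining baseline for gain- or loss-of-signal fits.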

[4] = BSK_3C_TissueFactor: BioMAP Diversity Plus: 3C Assay for Tissue Factor Biomarker Activity (AID 2282997); conditions: BioMAP 3C HUVEC, tissue factor biomarker readout; actives raise or lower the signal
Method in brief: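 Primary human umbilical vein endothelial cells in the 3C system were exposed to test chemical for 24 h, then Tissue Factor measured by ELISA. Activity was fitted bidirectionally against DMSO as negative control and baseline.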

[5] = BSK_3C_uPAR: BioMAP Diversity Plus: 3C Assay for Urokinase-type plasminogen activator receptor (uPAR) Biomarker Activity (AID 2282998); conditions: BioMAP 3C HUVEC, uPAR biomarker ELISA; actives raise or lower the signal
Method in brief: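 In this endothelial cell-based assay, human umbilical vein primary cells were treated with chemicals and harvested at 24 h. uPAR was quantified using ELISA, with gains or losses fitted relative to DMSO controls.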

[6] = BSK_3C_VCAM1: BioMAP Diversity Plus: 3C Assay for Vascular cell adhesion molecule 1 (VCAM1) Biomarker Activity (AID 2282999); conditions: BioMAP 3C HUVEC, VCAM1 ELISA, cytokine-stimulated; actives raise or lower the signal
Method in brief: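 Endothelial cells from human umbilical vein are treated with test chemical. At 24 h, VCAM-1 is measured by ELISA, and responses in either direction are fitted relative to DMSO.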

[7] = BSK_4H_Eotaxin3: BioMAP Diversity Plus: 4H Assay for Eotaxin 3 Biomarker Activity (AID 2283000); conditions: primary human endothelial cells (HUVEC); actives raise or lower the signal;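 note: CCL26 protein level quantified by ELISA in parallel with SRB cytotoxicity check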
Method in brief: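 HUVEC, 24 h post-dose, ELISA for Eotaxin-3/CCL26. Gain or loss of signal fitted bidirectionally vs DMSO baseline.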

[8] = molecular target: human Peroxisome Proliferator-activated Receptor alpha (PPARa), PPARA (gene 5465) (UniProt Q07869); assay: ATG_PPARa_TRANS: Attagene TRANS-FACTORIAL HepG2 Assay for human Peroxisome Proliferator-activated Receptor alpha (PPARa) (AID 2283001; active = hit-call score of the fitted dose curve at least 0.9, where 1 is the maximum;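 for AC50: potency for gain of reporter signal over DMSO so agonist or activator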)
Method in brief: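 Read-out is fluorescence of reporter cDNA fragments resolved by capillary electrophoresis after RT-PCR. Human HepG2 liver cells carried transfected PPARa-Gal4 chimera and GAL4-UAS reporter units, treated 24 h; activity scored as increase over DMSO.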

[9] = molecular target: human Peroxisome Proliferator-activated Receptor delta (PPARd), PPARD (gene 5467) (UniProt Q03181); assay: ATG_PPARd_TRANS: Attagene TRANS-FACTORIAL HepG2 Assay for human Peroxisome Proliferator-activated Receptor delta (PPARd) (AID 2283002; active = hit-call score of the fitted dose curve at least 0.9, where 1 is the maximum)
Method in brief: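 Transient HepG2 transfection (multiple GAL4-UAS RTUs, chimeric receptor-Gal4); 24 h dosing; total RNA → oligo(dT) RT → PCR → 6-FAM primer extension → HpaI cut → CE. Positive direction vs DMSO.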

[10] = read-out: Intercellular Adhesion Molecule 1 (ICAM1), ICAM1 (gene 3383); assay: BSK_3C_ICAM1: BioMAP Diversity Plus: 3C Assay for Intercellular Adhesion Molecule 1 (ICAM1) Biomarker Activity (AID 2283003); conditions: primary human endothelial cells (HUVEC); actives raise or lower the signal
Method in brief: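 HUVEC primary cells stimulated under 3C conditions; ICAM1 measured by ELISA 24 h after compound dosing. Curves fitted bidirectionally against the DMSO baseline. Overt cytotoxicity checked by SRB staining of parallel cultures.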

[11] = BSK_3C_Proliferation: Cell Proliferation Assessment in the BioMAP Diversity Plus: 3C Assay (AID 2283006); conditions: primary human endothelial cells (HUVEC);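 for AC50: potency may reflect either rise or fall in cell number versus DMSO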
Method in brief: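 Subconfluent HUVEC (3C system) cultured with chemical; relative cell number read at 48 h by sulforhodamine B total-protein staining (0.1% SRB after 10% TCA fixation, 560 nm). Bidirectional fit relative to DMSO.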

[12] = molecular target: Nuclear receptor subfamily 1 group I member 2 (Homo sapiens) (UniProt O75469); assay: ATG_PXR_TRANS: Attagene TRANS-FACTORIAL HepG2 Assay for human Pregnane X Receptor (PXR) (AID 2283008; active = hit-call score of the fitted dose curve at least 0.9, where 1 is the maximum)
Method in brief: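 HepG2 cells transiently transfected with GAL4-UAS reporter units and PXR-Gal4 chimera, exposed 24 h. Reporter mRNA quantified by RT-PCR, fluorescent labelling, HpaI digestion and capillary electrophoresis; gain of signal vs DMSO.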

[13] = molecular target: human Retinoic Acid Receptor gamma (RARg), RARG (gene 5916) (UniProt P13631); assay: ATG_RARg_TRANS: Attagene TRANS-FACTORIAL HepG2 Assay for human Retinoic Acid Receptor gamma (RARg) (AID 2283009; active = hit-call score of the fitted dose curve at least 0.9, where 1 is the maximum)
Method in brief: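 HepG2 transiently transfected with GAL4-UAS reporter units and chimeric NR-Gal4 constructs; 24 h compound exposure. Reporter mRNA quantified by RT-PCR, FAM labeling, HpaI digestion and capillary electrophoresis; gain-of-signal versus DMSO.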

[14] = molecular target: Retinoic acid receptor RXR-alpha (Homo sapiens) (UniProt P19793); assay: ATG_RXRa_TRANS: Attagene TRANS-FACTORIAL HepG2 Assay for human Retinoid X Receptor alpha (RXRa) (AID 2283012; active = hit-call score of the fitted dose curve at least 0.9, where 1 is the maximum)
Method in brief: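 HepG2 cells transiently transfected with GAL4-UAS reporter units and chimeric RXRa-Gal4 protein, treated 24 h. Reporter mRNA measured by RT-PCR, fluorescent labelling, HpaI digestion and capillary electrophoresis. Induction fitted against DMSO.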

[15] = ATG_NRF2_ARE_CIS: Attagene CIS-FACTORIAL HepG2 Assay for human Nuclear Factor Erythroid 2 Related Factor 2 (NFR2) response to Antioxidant Response Elements (ARE) (AID 2282992); conditions: HepG2 Attagene ARE/NRF2 reporter, transcription factor activity; actives raise or lower the signal;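 for AC50: reporter mRNA level measured by RT-PCR and capillary electrophoresis fluorescence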
Method in brief: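 HepG2 cells transiently transfected with multiplexed cis-element reporter constructs, 24 h after chemical dosing; reporter mRNA quantified by RT-PCR, fluorescent primer extension, HpaI digestion and capillary electrophoresis. Bidirectional fit relative to DMSO.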

[16] = molecular target: human Retinoic Acid Receptor beta (RARb), RARB (gene 5915) (UniProt P10826); assay: ATG_RARb_TRANS: Attagene TRANS-FACTORIAL HepG2 Assay for human Retinoic Acid Receptor beta (AID 2283004; active = hit-call score of the fitted dose curve at least 0.9, where 1 is the maximum)
Method in brief: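 HepG2 cells transiently transfected with multiplexed GAL4-UAS reporter units expressing chimeric NR–Gal4 fusions; 24 h compound exposure. Reporter mRNA quantified by RT-PCR, 6-FAM labelling, HpaI digestion and capillary electrophoresis; gain-of-signal fitted against DMSO baseline.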

[17] = molecular target: human RAR-related Orphan Receptor beta (RORb), RORB (gene 6096) (UniProt Q92753); assay: ATG_RORb_TRANS: Attagene TRANS-FACTORIAL HepG2 Assay for human RAR-related Orphan Receptor beta (RORb) (AID 2283010; active = hit-call score of the fitted dose curve at least 0.9, where 1 is the maximum)
Method in brief: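 HepG2 cells transiently transfected with GAL4-UAS reporter units expressing chimeric NR-Gal4 protein; reporter mRNA measured 24 h after dosing by RT-PCR, 6-FAM labelling and capillary electrophoresis. Gain-of-signal fitted relative to DMSO baseline.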

[18] = molecular target: Cellular tumor antigen p53 (Homo sapiens) (UniProt P04637); assay: ATG_p53_CIS: Attagene CIS-FACTORIAL HepG2 Assay for human p53 Transcription Factor (AID 2282994); conditions: HepG2 p53 cis-element reporter, Attagene mRNA; actives raise or lower the signal
Method in brief: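 HepG2 cells transiently transfected with cis-regulated multiple reporter transcription units, dosed 24 h. Reporter mRNA measured by RT-PCR, 6-FAM primer extension, HpaI digestion and capillary electrophoresis; bidirectional fit relative to DMSO.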

Measured: AC50

Chain of human Peroxisome Proliferator-activated Receptor alpha (PPARa), PPARA (gene 5465) (Q07869 whole entry, looked up, the tested form may be a part): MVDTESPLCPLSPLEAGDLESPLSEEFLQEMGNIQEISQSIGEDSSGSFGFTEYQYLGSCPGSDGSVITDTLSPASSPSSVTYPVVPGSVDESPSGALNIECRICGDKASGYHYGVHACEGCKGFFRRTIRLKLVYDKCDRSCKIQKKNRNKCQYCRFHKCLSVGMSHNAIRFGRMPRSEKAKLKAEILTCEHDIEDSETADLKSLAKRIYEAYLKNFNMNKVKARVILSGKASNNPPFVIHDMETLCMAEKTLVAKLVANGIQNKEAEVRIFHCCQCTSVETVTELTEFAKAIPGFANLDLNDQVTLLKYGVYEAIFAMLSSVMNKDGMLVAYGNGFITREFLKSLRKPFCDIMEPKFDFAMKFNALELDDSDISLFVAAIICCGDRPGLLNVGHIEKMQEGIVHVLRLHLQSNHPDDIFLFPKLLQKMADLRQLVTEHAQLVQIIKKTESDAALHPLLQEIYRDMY
Chain of Retinoic acid receptor RXR-alpha (Homo sapiens) (P19793 whole entry, looked up, the tested form may be a part): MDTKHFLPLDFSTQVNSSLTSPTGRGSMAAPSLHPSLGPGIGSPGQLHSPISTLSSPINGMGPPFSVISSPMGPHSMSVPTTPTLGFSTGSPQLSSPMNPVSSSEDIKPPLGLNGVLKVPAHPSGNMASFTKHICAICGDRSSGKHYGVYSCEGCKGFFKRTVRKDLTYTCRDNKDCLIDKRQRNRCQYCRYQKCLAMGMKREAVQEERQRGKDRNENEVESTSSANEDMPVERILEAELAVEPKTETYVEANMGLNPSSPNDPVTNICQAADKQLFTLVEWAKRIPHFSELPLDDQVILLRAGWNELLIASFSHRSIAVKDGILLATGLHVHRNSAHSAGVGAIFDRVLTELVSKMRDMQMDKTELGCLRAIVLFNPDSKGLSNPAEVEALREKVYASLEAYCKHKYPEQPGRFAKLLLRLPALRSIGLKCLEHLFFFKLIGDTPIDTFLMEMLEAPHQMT
Chain of human Retinoic Acid Receptor beta (RARb), RARB (gene 5915) (P10826 whole entry, looked up, the tested form may be a part): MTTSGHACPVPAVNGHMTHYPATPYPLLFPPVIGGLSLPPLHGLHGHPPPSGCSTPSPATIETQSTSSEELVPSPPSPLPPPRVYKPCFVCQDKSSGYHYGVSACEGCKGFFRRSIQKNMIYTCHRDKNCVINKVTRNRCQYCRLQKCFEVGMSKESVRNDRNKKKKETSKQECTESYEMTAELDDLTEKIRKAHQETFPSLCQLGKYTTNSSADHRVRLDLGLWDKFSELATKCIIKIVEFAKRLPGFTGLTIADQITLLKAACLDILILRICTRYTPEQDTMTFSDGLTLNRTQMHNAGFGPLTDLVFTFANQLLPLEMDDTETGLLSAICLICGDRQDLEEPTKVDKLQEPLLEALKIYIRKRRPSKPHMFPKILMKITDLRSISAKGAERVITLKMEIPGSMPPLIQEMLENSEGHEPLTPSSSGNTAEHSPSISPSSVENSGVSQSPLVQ
Chain of human RAR-related Orphan Receptor beta (RORb), RORB (gene 6096) (Q92753 whole entry, looked up, the tested form may be a part): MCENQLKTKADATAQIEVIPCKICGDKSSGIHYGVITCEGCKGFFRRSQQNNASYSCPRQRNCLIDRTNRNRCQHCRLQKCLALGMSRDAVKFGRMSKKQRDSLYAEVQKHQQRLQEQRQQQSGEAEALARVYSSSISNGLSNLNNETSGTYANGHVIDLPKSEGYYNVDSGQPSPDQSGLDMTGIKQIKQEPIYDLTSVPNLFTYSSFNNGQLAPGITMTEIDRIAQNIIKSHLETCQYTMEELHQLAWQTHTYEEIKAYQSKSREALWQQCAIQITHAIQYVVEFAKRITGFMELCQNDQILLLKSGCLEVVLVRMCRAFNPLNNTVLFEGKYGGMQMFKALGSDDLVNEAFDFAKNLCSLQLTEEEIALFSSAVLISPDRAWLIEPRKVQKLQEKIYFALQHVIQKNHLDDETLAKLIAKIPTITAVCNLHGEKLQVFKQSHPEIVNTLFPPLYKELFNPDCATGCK
Chain of human Peroxisome Proliferator-activated Receptor delta (PPARd), PPARD (gene 5467) (Q03181 whole entry, looked up, the tested form may be a part): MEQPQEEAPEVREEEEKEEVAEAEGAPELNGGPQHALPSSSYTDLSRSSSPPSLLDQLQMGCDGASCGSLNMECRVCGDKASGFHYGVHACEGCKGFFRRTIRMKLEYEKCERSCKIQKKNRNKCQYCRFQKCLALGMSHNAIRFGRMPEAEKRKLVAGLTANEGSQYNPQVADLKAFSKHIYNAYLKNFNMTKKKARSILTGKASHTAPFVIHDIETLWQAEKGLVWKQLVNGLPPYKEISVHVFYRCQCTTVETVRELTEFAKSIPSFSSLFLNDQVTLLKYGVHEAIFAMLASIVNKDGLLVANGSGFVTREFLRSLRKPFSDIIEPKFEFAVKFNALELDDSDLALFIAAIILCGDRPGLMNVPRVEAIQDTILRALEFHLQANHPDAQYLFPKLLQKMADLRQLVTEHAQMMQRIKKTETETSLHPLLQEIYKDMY
Chain of Nuclear receptor subfamily 1 group I member 2 (Homo sapiens) (O75469 whole entry, looked up, the tested form may be a part): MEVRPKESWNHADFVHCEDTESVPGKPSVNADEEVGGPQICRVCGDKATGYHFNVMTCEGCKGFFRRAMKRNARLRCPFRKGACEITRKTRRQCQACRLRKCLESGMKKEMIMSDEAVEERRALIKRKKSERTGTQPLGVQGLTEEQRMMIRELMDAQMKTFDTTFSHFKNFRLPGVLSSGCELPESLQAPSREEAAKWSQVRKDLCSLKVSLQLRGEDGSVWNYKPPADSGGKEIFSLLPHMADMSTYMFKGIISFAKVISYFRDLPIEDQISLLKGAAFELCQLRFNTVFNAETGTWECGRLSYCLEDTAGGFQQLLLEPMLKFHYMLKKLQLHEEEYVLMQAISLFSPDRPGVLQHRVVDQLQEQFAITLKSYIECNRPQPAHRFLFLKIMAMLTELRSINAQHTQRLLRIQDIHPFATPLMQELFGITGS
Chain of Myc proto-oncogene protein (Homo sapiens) (P01106 whole entry, looked up): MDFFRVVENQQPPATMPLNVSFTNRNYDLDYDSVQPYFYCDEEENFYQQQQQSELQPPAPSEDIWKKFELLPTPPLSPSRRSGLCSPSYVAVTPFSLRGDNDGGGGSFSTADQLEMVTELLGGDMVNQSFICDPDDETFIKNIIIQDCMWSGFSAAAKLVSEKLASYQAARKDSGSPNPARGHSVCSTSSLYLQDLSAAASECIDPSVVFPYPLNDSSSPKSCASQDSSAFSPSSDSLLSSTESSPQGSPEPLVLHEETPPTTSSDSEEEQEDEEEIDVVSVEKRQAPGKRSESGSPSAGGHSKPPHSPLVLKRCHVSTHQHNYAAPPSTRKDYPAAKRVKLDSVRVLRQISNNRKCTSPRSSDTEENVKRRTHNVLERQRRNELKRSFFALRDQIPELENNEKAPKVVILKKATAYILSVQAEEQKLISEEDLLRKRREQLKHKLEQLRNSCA
Chain of human Retinoic Acid Receptor gamma (RARg), RARG (gene 5916) (P13631 whole entry, looked up, the tested form may be a part): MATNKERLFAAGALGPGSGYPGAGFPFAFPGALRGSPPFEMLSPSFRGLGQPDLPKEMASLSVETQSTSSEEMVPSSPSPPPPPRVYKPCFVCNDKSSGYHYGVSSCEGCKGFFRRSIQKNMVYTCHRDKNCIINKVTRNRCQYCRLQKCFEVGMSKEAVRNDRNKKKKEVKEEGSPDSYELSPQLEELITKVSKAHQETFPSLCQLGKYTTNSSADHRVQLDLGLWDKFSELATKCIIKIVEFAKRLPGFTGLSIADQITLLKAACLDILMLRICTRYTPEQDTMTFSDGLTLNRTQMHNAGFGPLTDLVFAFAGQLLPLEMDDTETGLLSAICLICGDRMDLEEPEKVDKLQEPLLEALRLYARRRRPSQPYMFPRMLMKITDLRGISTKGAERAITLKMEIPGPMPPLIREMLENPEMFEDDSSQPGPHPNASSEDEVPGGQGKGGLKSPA
Chain of Cellular tumor antigen p53 (Homo sapiens) (P04637 whole entry, looked up): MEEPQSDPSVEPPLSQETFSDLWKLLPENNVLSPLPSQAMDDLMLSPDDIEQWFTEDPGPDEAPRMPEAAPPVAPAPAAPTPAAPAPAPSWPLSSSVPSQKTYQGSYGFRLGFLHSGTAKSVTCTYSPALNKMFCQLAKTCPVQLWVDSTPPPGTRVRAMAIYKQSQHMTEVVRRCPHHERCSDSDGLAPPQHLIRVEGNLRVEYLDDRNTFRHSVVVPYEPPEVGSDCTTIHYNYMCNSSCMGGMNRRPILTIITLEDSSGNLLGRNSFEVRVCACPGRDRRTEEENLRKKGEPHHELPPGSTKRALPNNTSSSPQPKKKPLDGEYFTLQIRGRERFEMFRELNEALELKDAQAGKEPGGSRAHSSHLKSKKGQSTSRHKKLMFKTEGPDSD

O=C(N[C@@H](c1ccccc1)[C@@H]1CCCCN1)c1cccc(C(F)(F)F)c1Cl
inactive: [6] | [7] | [8] | [9] | [10] | [13]
active: [1] 54 µM | [2] 53.2 µM | [3] 22.6 µM | [4] 20 µM | [5] 20 µM | [11] 27.6 µM | [12] 5.4 µM

CCCCC(CC)COC(=O)CCCCCCCC(=O)OCC(CC)CCCC (stereo not drawn)
inactive: [1] | [2] | [3] | [4] | [5] | [6] | [8] | [10] | [12] | [14]

CCc1nc(N)nc(N)c1-c1ccc(Cl)cc1
active: [1] 166 µM | [15] 2.15 µM | [3] 138 µM
not listed: [2] | [11] | [13] | [16] | [17] | [18]
inactive: all other assays above

CC(=O)OCC(COC(C)=O)OC(C)=O
inactive: [1] | [2] | [15] | [3] | [4] | [5] | [6] | [9] | [10] | [14]

CC(=O)OC1CC(C)OC(C)O1 (stereo not drawn)
inactive: [1] | [2] | [3] | [4] | [5] | [6] | [9] | [10] | [16] | [14]

O=[Si]=O
not listed: [7] | [9] | [18]
inactive: all other assays above

COc1ccc(C(=O)Nc2nc3ccccc3c(NCc3ccccc3)c2C#N)cc1
active: [15] 0.952 µM | [3] 7.37 µM | [12] 0.585 µM
not listed: [2] | [11] | [13] | [16]
inactive: all other assays above

CC(C)c1cccc(C(C)C)c1
not listed: [8] | [11] | [13] | [17] | [18]
inactive: all other assays above

CCCCCCC(C=O)=Cc1ccccc1
inactive: [1] | [2] | [3] | [9] | [16] | [12] | [17] | [14]
active: [3] 159 µM | [4] 27.4 µM | [5] 36.6 µM | [6] 35.6 µM | [8] 27.2 µM and 15.8 µM | [10] 36.6 µM | [11] 31.8 µM | [12] 100 µM
